# ELG1 genotox = inducers of genotoxicity in HEK293T ELG1-luciferase cells. Potency, µM (doses to about 46 µM), without a hit: at the highest dose activity change, positive = activation, actives largely listed as activators. AID 504466. HEK293T ELG1-luciferase reporter, luminescence, 16 h. hit rate 1.3% among 330,000; further: % of control where 0% means no effect; nearly all actives have a fitted effect of over 60% in size
#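 Genotoxicity was scored as increased ELG1-luciferase reporter signal, measured by ONE-Glo luminescence (30 min, room temperature). Compound or vehicle exposure of the HEK293T reporter cells lasted 16 hr at 37°C.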
# SMN2 splice enh = SMN2 splice variant enhancement; hit rate 2.8% among 210,000; HEK293 SMN2-luciferase splicing reporter, luminescence, 30-36 h; AID 1458; Potency, µM (titrated, usually from 46.1 µM), for the others: at the highest dose activity change, positive = activation, actives largely listed as activators; further: % of control where 0% means no effect; nearly all actives have a fitted effect of over 55% in size
#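 HEK293 cells carry an SMN2 minigene-luciferase reporter in which exon 7 inclusion puts luciferase in frame. Cells were seeded at 2000 cells/well, attached for 10-12 hours, then exposed to compounds for 30-36 hours at 37C before ONE-Glo luminescence.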
# FLuc counter = counter-screen for miR-21 project: firefly luciferase inhibitors or activators; P08659; purified FLuc, Km substrates, luminescence inhibition; Potency, µM (doses to about 57.5 µM), inactives show at the highest dose activity change, negative = inhibition, hits mostly inhibitors; hit rate 6.9% among 360,000;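 further: plate controls were vehicle for no effect and reference inhibitor for full effect; nearly all actives have a fitted effect of over 55% in size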
# Target sequence (P08659 whole entry, looked up): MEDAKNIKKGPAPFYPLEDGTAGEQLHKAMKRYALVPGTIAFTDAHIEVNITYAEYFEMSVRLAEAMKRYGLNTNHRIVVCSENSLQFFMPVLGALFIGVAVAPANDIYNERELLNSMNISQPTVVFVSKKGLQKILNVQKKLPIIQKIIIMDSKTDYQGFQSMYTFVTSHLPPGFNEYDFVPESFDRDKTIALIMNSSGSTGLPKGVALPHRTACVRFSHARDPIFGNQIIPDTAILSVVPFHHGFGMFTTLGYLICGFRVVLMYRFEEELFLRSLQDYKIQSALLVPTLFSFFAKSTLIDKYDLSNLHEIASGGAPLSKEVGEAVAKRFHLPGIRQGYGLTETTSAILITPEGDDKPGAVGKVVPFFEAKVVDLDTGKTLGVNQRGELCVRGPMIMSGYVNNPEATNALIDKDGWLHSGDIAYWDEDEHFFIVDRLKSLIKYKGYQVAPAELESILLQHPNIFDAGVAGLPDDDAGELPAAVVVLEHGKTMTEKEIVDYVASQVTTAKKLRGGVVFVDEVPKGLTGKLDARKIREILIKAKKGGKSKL
#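 Biochemical qHTS of compounds, final roughly 60 µM downward over six points, against 10 nM purified firefly luciferase using Km concentrations of substrates (10 uM D-luciferin, 10 uM ATP) in Tris acetate pH 7.5 buffer; luminescence output.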
# Luc counter = blocks Kinase-Glo luciferase, a counter-screen artifact; Q27757; Kinase-Glo luciferase, ATP luminescence, 8 min; Potency, µM (top dose mostly 38.3 µM), without a hit: at the highest dose activity change, negative = inhibition, most hits filed as inhibitors; hit rate 0.28% among 200,000; AID 1379; further: on the % scale 0 is the no-effect control and ±100 the full control effect; nearly all actives have a fitted effect of over 60% in size
#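 Inhibition of Kinase-Glo luciferase light generation was assessed at 10 uM ATP in pH 7.2 imidazole buffer, with luminescence measured after eight minutes at ambient temperature.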
# Rab9 promoter act = activators of Rab9 promoter; hit rate 2.8% among 320,000; Huh7 Rab9 promoter-luciferase reporter, luminescence, 24 h; Potency, µM (doses to about 9.22 µM), for the others: at the top dose activation, negative = inhibition, hits mostly activators; AID 485297; further: % of control where 0% means no effect; nearly all actives have a fitted effect of over 60% in size
#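 Stable Rab9-luc Huh7, 1500 cells/well, 2 h settle; cmpd in DMSO, 24 h, 37 °C/5% CO2; luciferase reagent 10 min RT; luminescence.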
# NPC1 promoter act = activates the NPC1 promoter; Potency, µM (doses to about 9.22 µM), inactives show top-dose activation, usual class: activators; Huh7 NPC1 promoter luciferase reporter, 24 h; AID 485313; hit rate 2.4% among 320,000; further: % of control where 0% means no effect; nearly all actives have a fitted effect of over 60% in size
#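 Quantitative HTS used a cell-based reporter: Huh7 cells stably bearing the NPC1 promoter upstream of luciferase were treated with compounds for 24 h, and promoter activation was read as luminescence.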
# * hit, by the source's call; ? = inconclusive; . = no result shown; [ ] = dose if it differs, or a comment. This is a sample that favours compounds with a hit; in the whole collection about 7.3% have one here. The call rests on the fitted dose curve; in most records, active means well fitted curve in the direction sought with a large enough effect; inconclusive means small, poorly fitted or top-dose-only effect, or another doubt; inactive means no such curve, though single readings can be large; an effect the other way counts as inactive or inconclusive. Potency means the concentration at half of the fitted maximal effect.
SMILES,ELG1 genotox,SMN2 splice enh,FLuc counter,Luc counter,Rab9 promoter act,NPC1 promoter act
Clc1ccc(-n2ncc3c(N4CCCCCC4)ncnc32)cc1,0.15µM*,-101%,0.19µM*,-11%,-18%,-11%
CSc1ncnc2c1ncn2[C@@H]1O[C@@H](CO)[C@H](O)O[C@@H]1O,.,-57%[9.22 µM],.,-10%[7.66 µM],.,.
Cn1c(-n2cccc2)c(-c2c(-c3ccccc3)[nH]c3c2c(=O)n(C)c(=O)n3C)c(=O)n(C)c1=O,.,.,-4%,.,.,.
CCC1Oc2ccc(C)cc2N(CC(=O)N2CCN(c3ccccc3OC)CC2)C1=O (stereo not drawn),.,.,-15%,.,.,.
O=C(O)c1cccc(COc2ccc(CO)cc2Cl)c1,?,0.04µM*,0.021µM*,-16%,1.3µM*,1.3µM*
NC(=S)N/N=C1\CC(c2ccc3c(c2)OCCCO3)Oc2ccc(F)cc21 (stereo not drawn),-7%,.,15µM*,.,1%,-1%
CSc1nsc(SCC(=O)Nc2ccc(C(C)=O)cc2)n1,8.2µM*,13µM*,21µM*,-2%,15%,24%
COc1cccc(C(=O)NCCC2=CCCCC2)c1,?,?,3µM*,-10%,0.63µM*,0.56µM*
O=C(N/N=C/c1cc2c(cc1Cl)OCO2)c1ccc2c(c1)OCCO2,9%,.,7.6µM*,.,19%,4%
Cc1cnc(NC(=O)CC2CCCC2)s1,?,18µM*,?,-1%,?,?
CC(NC(=O)c1ccccc1NC(=O)c1ccco1)C(=O)O (stereo not drawn),?,0.32µM*,21µM*,1%,0.32µM*,0.56µM*
CCOC(=O)c1c(C)sc(-c2c(-c3ccc4c(c3)OCCO4)[nH]c3c2c(=O)[nH]c(=O)n3C)c1O,.,.,-1%,.,.,.
CCn1c(=O)c2sccc2n2c(CCC(=O)Nc3ccc(C(C)C)cc3)nnc12,.,-1%,-9%,.,.,.
Cc1cccc(/C=C\c2ccccc2)n1,.,.,.,11µM*,.,.
CN(C)CCCCl,.,0%,.,.,.,.
Cc1ccc(/C=C/C(=O)N2CCC(c3nc4ccccc4o3)CC2)cc1,.,.,11µM*,.,.,.
COc1cccc(-c2cc(C(=O)Nc3cccnc3)no2)c1,?,-8%,1.3µM*,-9%,-1%,-2%
Cc1ccc(-c2noc(CCCC(=O)NCc3ccco3)n2)cc1,.,-4%,-15%,.,.,.
Cc1ccc(-c2cn(-c3ccc(Cl)cc3)c(S(=O)(=O)CC(=O)Nc3ccccc3)n2)cc1,.,3.2µM*,?,.,.,.
O=C(O)[C@H](C1NCCS1)N1C(=O)c2ccccc2C1=O (stereo partly drawn),.,-11%[9.22 µM],.,-1%[7.66 µM],.,.
COc1ccc(-c2cc(C(=O)Nc3cccnc3)c3ccccc3n2)cc1OC,-18%,.,11µM*,.,0%,0%
CN(C)c1ccc(/C=N/OC(=O)Nc2ccccc2)cc1,?,.,1.1µM*,.,0.45µM*,0.71µM*
COc1cc(SC)ccc1C(=O)NCCc1c[nH]c2ccccc12,10%,.,?,.,16%,20%
COc1cc(C)ccc1OCc1cc(C(=O)NCc2ccncc2)no1,18µM*,.,12µM*,.,2µM*,2.8µM*
Cc1ccc(C)c(N2CCN(C(=O)c3ccc(-c4nc(COc5ccccc5)c(C)o4)cc3)CC2)c1,.,.,-6%,.,.,.
SMILES,ELG1 genotox,SMN2 splice enh,FLuc counter,Luc counter,Rab9 promoter act,NPC1 promoter act
Cc1cc(O)cc2c1C(=O)/C(=C/c1ccco1)O2,22%,.,12µM*,.,-2%[1.84 µM],?
CC(NC(=O)c1cc(-c2ccc3c(c2)OCO3)nc2ccccc12)C(C)(C)C (stereo not drawn),0%,6%,-14%,-1%,-3%,0%
COC(=O)c1ccc(NC(=O)Nc2ccc(F)cc2)cc1,8%,-4%,11µM*,-1%,?,?
CCOc1ccc(NC(=S)c2ccc3ccccc3n2)cc1,15%,.,?,.,?,3.5µM*
COc1ccc(C(CNC(=O)c2oc3ccc(C)cc3c2C)N2CCOCC2)cc1 (stereo not drawn),.,.,0%,.,.,.
COc1cccc(-c2nc(COc3ccc(Cl)cc3Cl)no2)c1,7%,.,15µM*,.,0%,1%
Cc1ccc2oc(=O)c(/C=C(\O)c3ccccc3)nc2c1,-5%,15%,?,2%,-2%,0%
O=C(O)CN(CC(=O)O)c1ccccc1,.,-5%[9.22 µM],.,-1%[7.66 µM],.,.
COc1ccc(N2C(=O)CSC23C(=O)N(Cc2ccc(C)cc2)c2ccccc23)cc1Cl (stereo not drawn),.,.,3%,.,.,.
CCOC(=O)C1=C(c2ccccc2)NC(=O)NC1c1cc(Cl)c(O)c(OC)c1 (stereo not drawn),19%,20%,3%,0%,2%,-4%
O=C(COC(=O)c1cnccn1)Nc1ccc2c(c1)OCO2,-1%,-14%,0%,-2%,0%,0%
CCC(=O)N1CCc2cc(S(=O)(=O)CCC(=O)N3CCN(c4cccc(C)c4)C(C)C3)ccc21 (stereo not drawn),.,-31%,-3%,.,.,.
C[N+]1(CCC[N+]2(C)C[C@H]3[C@H](C2)[C@H]2C=C[C@@H]3CC2)CCOCC1 (stereo partly drawn),.,-16%[9.22 µM],.,-7%[7.66 µM],.,.
COc1ccccc1CC(=O)Nc1nc(-c2ccc(F)c(F)c2)cs1,-14%,.,15µM*,.,12%,5%
Cc1cccc(NC(=O)c2c(O)c3ccccc3[nH]c2=O)c1,?,.,?,.,0.71µM*,1.6µM*
CC(C)c1ccc(C(=O)NNC(=O)C2CC=CCC2C(=O)O)cc1 (stereo not drawn),11%,?,17µM*,-5%,29%,23%
Cc1cccc(/C=C(\C#N)C(=O)Nc2ccccn2)c1,2%,.,?,.,1%,-1%
COC(=O)C(C)Oc1ccc(-c2nccc(-c3cccs3)n2)cc1 (stereo not drawn),11%,?,17µM*,4%,24%,18%
Cc1occc1-c1nnc(SCc2cc(=O)n3cc(Br)ccc3n2)n1C,-3%,-2%,1%,-1%,-1%,-6%
O=C(Nc1nccs1)c1csc2c1CCCC2,8%,26%,13µM*,0%,28%,28%
O=C(CSc1nnc(NC(=O)c2ccccc2F)s1)NC1CCCC1,8%,.,11µM*,.,3.2µM*,?
O=c1oc2cc(N=Cc3ccc4c(c3)OCO4)ccc2c2ccccc12,.,7%[9.22 µM],.,-4%[7.66 µM],.,.
Cc1cc2ncn(/N=C/c3cccnc3)c2cc1C,5%,-14%,?,-1%,-9%,-3%
